Source: PubChem BioAssay (National Center for Advancing Translational Sciences (NCATS))
Cruzain inh Det: qHTS Assay for Promiscuous and Specific Inhibitors of Cruzain (with detergent); Cruzipain (Trypanosoma cruzi), P25779; Potency, µM, most hits filed as inhibitors; AID 1478, 2009; actives 0.43% (n = 200,000); purified cruzain, Z-FR-AMC fluorescence, 0.01% Triton; note: nearly all actives have a fitted effect of over 40% in size
Target sequence (P25779 123-467 limits assumed): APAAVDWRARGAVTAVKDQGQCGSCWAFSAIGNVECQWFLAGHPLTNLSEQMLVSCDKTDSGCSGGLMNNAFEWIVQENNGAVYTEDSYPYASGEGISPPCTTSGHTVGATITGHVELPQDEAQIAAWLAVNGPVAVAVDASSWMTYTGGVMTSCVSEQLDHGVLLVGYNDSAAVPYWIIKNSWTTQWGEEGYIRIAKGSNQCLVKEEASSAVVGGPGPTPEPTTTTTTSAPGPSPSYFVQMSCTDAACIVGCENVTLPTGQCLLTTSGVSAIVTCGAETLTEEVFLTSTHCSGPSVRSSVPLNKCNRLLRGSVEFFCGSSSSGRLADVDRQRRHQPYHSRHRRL
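Compounds were screened in titration against cruzain (1.5 nM) with 0.01% Triton X-100 to counter colloidal aggregation. Activity was the AMC fluorescence increase over 60 s after adding 2 uM Z-FR-AMC at pH 5.5.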
Cruzain noTriton: qHTS Assay for Promiscuous and Specific Inhibitors of Cruzain (without detergent). purified cruzain, Z-FR-AMC fluorescence, no detergent. Potency, µM, most hits filed as inhibitors. actives 2.3% (n = 200,000). AID 1476, 2009; note: nearly all actives have a fitted effect of over 40% in size
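Purified cruzain at 1.5 nM, pre-incubated 15 min with compound at room temperature in 100 mM sodium acetate pH 5.5, 5 mM DTT, 0.00005% Triton X-100. Reaction started with 2 uM Z-FR-AMC; AMC fluorescence increase over 60 s gives rate.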
Giardia FBPA inh: qHTS Assay for Inhibitors of Fructose-1,6-bisphosphate Aldolase from Giardia Lamblia | purified Giardia FBPA | Potency, µM (highest dose often 59.6 µM), most hits filed as inhibitors | actives 0.71% (n = 290,000); note: nearly all actives have a fitted effect of over 55% in size
Target sequence (A8B2U2 whole entry, looked up): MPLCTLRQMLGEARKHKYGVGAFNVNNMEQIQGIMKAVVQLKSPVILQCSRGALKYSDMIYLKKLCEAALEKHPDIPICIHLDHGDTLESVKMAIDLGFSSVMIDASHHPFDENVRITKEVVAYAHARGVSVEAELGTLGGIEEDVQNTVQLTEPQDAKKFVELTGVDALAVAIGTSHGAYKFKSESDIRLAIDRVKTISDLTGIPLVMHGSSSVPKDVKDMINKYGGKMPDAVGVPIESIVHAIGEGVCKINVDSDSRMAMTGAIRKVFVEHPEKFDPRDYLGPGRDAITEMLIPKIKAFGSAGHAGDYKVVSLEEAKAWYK
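Giardia FBPA (40 nM reagent) was preincubated 10 min at RT with compound (up to 57.5 uM final), then substrate plus GAPDH/TPI/NAD/arsenate coupling system with diaphorase/resazurin was added; resorufin fluorescence (525/598 nm) was read after 20 min.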
Large screens that a line does not name were inactive. This excerpt belongs to a sample that is enriched for hits. Calls come from the whole dose curve; as a rule, active = well fitted curve in the direction sought with a large enough effect; inconclusive = small, poorly fitted or top-dose-only effect, or another doubt; inactive = no such curve, though single readings can be large; an effect the other way counts as inactive or inconclusive.

O=C1C(Nc2ccccc2)=C(N2CCCCC2)C(=O)c2ccccc21	Giardia FBPA inh inconclusive
Cc1ccc(-c2nc(-c3nccc4ccccc34)oc2-c2ccccc2)cc1	none
CCOC(=O)c1c(-c2ccccc2)csc1NC(=O)c1cc2ccccc2oc1=O	Cruzain noTriton 15.8µM
Cc1cccc(N2C(=O)/C(=C/c3cccnc3)SC2=S)c1	none (no result: Cruzain inh Det, Cruzain noTriton)
COc1ccc(-c2nn(-c3ccccc3)cc2/C=C2/SC(=S)N(Cc3ccco3)C2=O)c(C)c1	Cruzain noTriton 3.16µM
COC(=O)c1ccc(CN(Cc2ccc(OC)c(OC)c2)S(=O)(=O)c2ccc(F)c(C(=O)Nc3cc(C)ccc3C)c2)cc1	none (no result: Giardia FBPA inh)
CCOc1ccc(NC(=O)c2cnn3c2NC(C)=C(C(=O)Nc2ccc(Cl)cc2)C3c2ccc(OC)c(OC)c2)cc1 (stereo not given)	none (no result: Giardia FBPA inh)
CCOc1ccc(OCC)c(NC(=O)C(NS(=O)(=O)c2ccc(Br)s2)c2ccccc2)c1 (stereo not given)	Cruzain noTriton 10µM (no result: Giardia FBPA inh)
CCOc1ccc(N(C)C(=O)CS(=O)(=O)c2cccc3nsnc23)cc1	none (no result: Giardia FBPA inh)
CCOC(=O)c1ccccc1NC(=O)c1cc(S(=O)(=O)N2CCOCC2)ccc1F	Cruzain noTriton inconclusive
CCOC(=O)c1c(NC(C)=O)c2c3c(sc2n1Cc1cc(C)ccc1C)CCCC3	none (no result: Giardia FBPA inh)
CCOC(=O)c1c(-c2ccccc2)csc1NC(=O)c1cc(=O)c2ccc(C)cc2o1	none (no result: Giardia FBPA inh)
Cc1ccc2nc(SCC(=O)Nc3ccc(F)c([N+](=O)[O-])c3)[nH]c2c1	Cruzain inh Det 14.1µM, Cruzain noTriton inconclusive
Cc1nn(-c2ccccc2)c(C)c1/C=N/NC(=O)CSc1nnc(SCc2cccc3ccccc23)s1	Cruzain noTriton 3.98µM
Cc1ccc(C(=O)C(C(=O)/C=C/c2ccccc2)=C2SCCCS2)cc1	Cruzain noTriton 25µM
Cc1nc(N=Nc2cc(S(=O)(=O)O)c3cc([N+](=O)[O-])cc(S(=O)(=O)O)c3c2)c(COP(=O)(O)O)c(C=O)c1O	none
Cc1cc2ccccc2c[n+]1CC(O)C[n+]1cc2ccccc2cc1C	none (no result: Giardia FBPA inh)
Cc1ccccc1OCC(=O)N(Cc1ccc(N(C)C)cc1)CC1CCCO1 (stereo not given)	none (no result: Giardia FBPA inh)
Cc1ccsc1/C=N\NC(=O)CC(=O)NCc1ccccc1	Giardia FBPA inh 20µM (no result: Cruzain inh Det, Cruzain noTriton)
CC(C)C(NC(=O)c1ccccc1Cl)C(=O)OCc1nc2scc(-c3ccccc3Cl)c2c(=O)[nH]1 (stereo not given)	Cruzain noTriton 25.1µM
N#Cc1c(NC(=O)Cn2cnc3ccccc3c2=O)oc(-c2ccccc2)c1-c1ccccc1	Cruzain noTriton 25µM
CCCNC(=O)OC[C@@H]1O[C@H](CCO/N=C2\c3cc(OC)ccc3O[C@H](c3cccc(OC)c3)[C@H]2O)C=C[C@@H]1Oc1ccc(OC)cc1	none (no result: Cruzain inh Det, Cruzain noTriton)
O=C1NC(=O)C(Cc2ccc(OCCN3COc4ccccc4C3=O)cc2)S1 (stereo not given)	none (no result: Cruzain inh Det, Cruzain noTriton)
Cc1ccc(NC(=O)Cn2c(=O)n(CCC(=O)NCc3ccccc3Cl)c(=O)c3ccccc32)cc1	none (no result: Giardia FBPA inh)
CCOC(=O)Cn1c(=NC(=O)c2sc3ccccc3c2Cl)sc2cc(S(N)(=O)=O)ccc21	Cruzain noTriton 7.94µM
CC(=O)N1CCN(C2=Nc3cccc4cccc2c34)CC1	Giardia FBPA inh 3.97µM
O=C1CCCN1CCCn1cnc2c([nH]c3ccc(F)cc32)c1=O	none
Cc1nc(Nc2cccc(C(F)(F)F)c2)nc2c1C(=O)CC(C)C2 (stereo not given)	Cruzain noTriton 16µM
CCOC(=O)c1[nH]c2ccc(F)cc2c1NC(=O)Nc1ccccc1OC	Cruzain noTriton 7.94µM
Cc1ccn2c(Nc3ccc4c(c3)OCCO4)c(-c3ccc(C)o3)nc2c1	none (no result: Giardia FBPA inh)
O=C(c1ccccc1)[C@H]1[C@H](c2ccccc2[N+](=O)[O-])N1C1CCCCC1 (stereo not given in full)	none (no result: Giardia FBPA inh)
Cc1cc2nc(-c3cc(NC(=O)c4cc5ccccc5o4)ccc3Cl)oc2cc1C	Cruzain noTriton 12.6µM (no result: Giardia FBPA inh)
N#Cc1ccc(-c2cccnc2)nc1SCC(=O)Nc1sc2c(c1C#N)CCC2	none
COc1ccc(Cn2nnnc2C(c2cccs2)N2CCN(c3ccc([N+](=O)[O-])cc3)CC2)cc1 (stereo not given)	Cruzain noTriton 32µM
COc1ccc(N2CCN(C(=O)CN3C(=O)COc4ccc(S(=O)(=O)N5CCC(C)CC5)cc43)CC2)cc1	Cruzain noTriton inconclusive (no result: Giardia FBPA inh)
COc1ccc(/C(C)=N/Nc2nncc3ccccc23)cc1	none (no result: Cruzain inh Det, Cruzain noTriton)
Cc1ccc(C)c(S(=O)(=O)c2nnn3c2nc(Nc2ccc(F)c(Cl)c2)c2sccc23)c1	none (no result: Giardia FBPA inh)
Nc1c(C(=O)Nc2ccc(Cl)cc2F)sc2nc(-c3cccs3)ccc12	Cruzain noTriton 25µM (no result: Giardia FBPA inh)
Cc1csc(NC(=O)/C=C/c2ccc3c(c2)OCO3)n1	none
COc1cccc(-n2nnnc2SCC(=O)Nc2nc3c(s2)CCCC3)c1	Cruzain noTriton 25µM
NC(=O)C[C@H](N)C(N)=O	none (no result: Giardia FBPA inh)
CC(=O)Nc1ccc(-c2cc(-c3ccc(NC(C)=O)cc3)nc(-c3ccccc3)n2)cc1	Cruzain noTriton 16µM
Cc1ccc(-n2c(SCC(=O)N/N=C/c3c(C)nn(-c4ccccc4)c3C)nc3ccccc3c2=O)cc1	none
O=C(O)CSCCc1ccccc1	none (no result: Giardia FBPA inh)
Cc1ccc(Cl)cc1N1CCN(C(c2ccc(F)cc2)c2nnc(-c3ccccc3)o2)CC1 (stereo not given)	Cruzain noTriton 6.3µM (no result: Giardia FBPA inh)
O=C(/C=C/c1ccccc1)Nn1c(-c2cccs2)nc2ccccc2c1=O	Cruzain noTriton inconclusive
O=C(/C=C/c1cccc(Cl)c1)Nn1c(-c2cccs2)nc2ccccc2c1=O	Cruzain noTriton 13µM
O=S1(=O)N[C@H]2CC[C@@H]3NS(=O)(=O)N[C@H]4CC[C@H](N1)N4S(=O)(=O)N23	none (no result: Giardia FBPA inh)
Cc1ccc(-c2cc(N)n3nc(-c4ccc(C)cc4)cc3n2)cc1	Cruzain noTriton inconclusive
COc1cccc(-n2c(SCC(=O)Nc3sc4c(c3C(N)=O)CCC4)nc3ccccc3c2=O)c1	Cruzain noTriton 25µM
CN[C@@H](CCCN=C(N)N)C(=O)N[C@@H](CCCCN)C(=O)N1CCC[C@H]1C(=O)N[C@@H](Cc1c[nH]c2ccccc12)C(=O)N[C@H](C(=O)N[C@H](CC(C)C)C(=O)O)C(C)(C)C	none (no result: Cruzain inh Det, Cruzain noTriton)
Cc1ccc(N2C(=O)C(Cl)=C(N3CCN(C)CC3)C2=O)c(C)c1	Cruzain noTriton inconclusive
Cc1cc(C)c2c(c1)-c1c(ssc1=S)C(C)(C)N2C(=O)CN1C(=O)c2ccccc2C1=O	Cruzain noTriton inconclusive
O=C(OCc1nc2scc(-c3ccccc3)c2c(=O)[nH]1)c1cc([N+](=O)[O-])ccc1Cl	Cruzain noTriton inconclusive
Cc1ccc(NC(=O)CSc2nc3ccccc3c3nc(CCn4c(C)nc5ccccc54)nn23)cc1F	none (no result: Giardia FBPA inh)
CCOc1ccc(C(=O)c2cccs2)cc1	none
Nc1ncnc2c1ncn2[C@H]1O[C@@H](C(=O)OCCO)[C@@H](O)[C@H]1O	none (no result: Giardia FBPA inh)
Cc1nc(N=Nc2cc([N+](=O)[O-])ccc2Cl)c(COP(=O)(O)O)c(C=O)c1O	Giardia FBPA inh 22.3µM (no result: Cruzain inh Det, Cruzain noTriton)
CC(=O)c1nn(-c2cccc(Br)c2)cc1C(=O)c1ccc(Br)cc1	Cruzain noTriton 13µM
Cc1cc(Br)ccc1NC(=O)CSc1c2c(nc3ccccc13)CCC2	Cruzain noTriton inconclusive (no result: Giardia FBPA inh)
COc1cc(NCc2ccccc2O)c2ncccc2c1	none (no result: Cruzain inh Det, Cruzain noTriton)
